Results on 8 molecules are retold here after PubChem BioAssay (NCI).

The panel holds about 79,000 compounds, 15% with a hit somewhere; the sample as a whole holds those more often. Values without a mark were called inactive. Calls of active or inactive are those of the source. Cut-off read from the data, not from the text of the source: active = growth inhibition above about 70%; inactive = the rest.

The nature of the assay: NCI Yeast Anticancer Drug Screen. Data for the rad52 strain (AID 147).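 Note: 0% = growth of vehicle-treated control cultures.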 Conditions: S. cerevisiae rad52 mutant growth inhibition, hits give high values. The procedure:
Growth inhibition of yeast strains with defined genetic alterations is measured as a screen for potential anti-cancer activity. Selected strains with alterations in DNA damage repair or cell cycle control were exposed to compounds and growth inhibition was measured relative to vehicle treated controls. The strain used in this assay is rad52

Take `CC(C)/C(Cl)=N\OC(=O)Nc1ccccc1F`: the growth inhibition reads like this: (at 1.2 µM) 4%; (at 3.7 µM) 9%; (at 11.0 µM) 19%; (at 33.0 µM) 35%; (at 100.0 µM) 35%.
As for `C(=C\c1ccccc1)/COc1ccccc1C(N1CCOCC1)n1nc2ccccc2n1` (stereo not given), the growth inhibition by setting is: (at 1.2 µM) 3%; (at 3.7 µM) 3%; (at 11.0 µM) 13%; (at 33.0 µM) 85% (active); (at 100.0 µM) 97% (active).
Turning to `CSC(=S)N/N=C(\C)c1cccc(C)n1`, the growth inhibition runs as follows: (at 1.2 µM) -3%; (at 3.7 µM) -5%; (at 11.0 µM) -8%; (at 33.0 µM) 47%; (at 100.0 µM) 97% (active).
With `COC(=O)C1=C(C(=O)OC)C2(C)C=CC1O2` (stereo not given), the growth inhibition (at 1.2 µM) was -1%; the growth inhibition (at 3.7 µM) is -4%; the growth inhibition (at 11.0 µM) is 21%; the growth inhibition (at 33.0 µM) was 70% (active); the growth inhibition (at 100.0 µM) was 91% (active).
The like results for `OC1CSCCCSCCSCCCSC1` were, in that order, -53%, -55%, -49%, -61% and -48%.
The corresponding values for `COC(=O)C1=C(C)NC(C)=C(C(=O)OCCCN2CCC(c3ccccc3)(c3ccccc3)CC2)C1c1cccc([N+](=O)[O-])c1` (stereo not given) are -8%, 2%, 97% (active), 97% (active) and 88% (active).
The corresponding values for `CCCCCCCCCCCC(=O)N(C)C` are -12%, -6%, -19%, 30% and 98% (active).
With `CCN(CC)CCNc1ccc([N+](=O)[O-])c2nc3ccc(OC)cc3c(N)c12`, the growth inhibition (at 1.2 µM) is -23%; the growth inhibition (at 3.7 µM) was -13%; the growth inhibition (at 11.0 µM) was 19%; the growth inhibition (at 33.0 µM) was 74% (active); the growth inhibition (at 100.0 µM) was 90% (active).
